From PubChem BioAssay
NPSR antagonist: blocks cAMP signaling of the human neuropeptide S receptor. Q6W5P4. CHO-NPSR cells, cAMP TR-FRET, antagonist mode. Potency, µM (top dose mostly 38.3 µM), without a hit: at the top dose activity change, negative = inhibition, hits mostly inhibitors. 220,000 compounds, 1% hits; note: % is set by controls: 0 for no effect and ±100 for the full control effect; nearly all actives have a fitted effect of over 50% in size
Target sequence (Q6W5P4 whole entry, looked up): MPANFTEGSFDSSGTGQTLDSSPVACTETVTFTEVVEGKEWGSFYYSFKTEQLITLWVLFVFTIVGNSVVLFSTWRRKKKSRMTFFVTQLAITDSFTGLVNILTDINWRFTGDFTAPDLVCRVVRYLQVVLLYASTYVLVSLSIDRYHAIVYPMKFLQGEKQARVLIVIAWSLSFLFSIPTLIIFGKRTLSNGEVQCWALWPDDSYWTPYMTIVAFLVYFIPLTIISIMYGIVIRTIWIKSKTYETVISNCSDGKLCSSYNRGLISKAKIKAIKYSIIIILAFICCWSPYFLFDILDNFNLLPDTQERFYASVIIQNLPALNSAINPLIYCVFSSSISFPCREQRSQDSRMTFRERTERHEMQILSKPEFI
mIDH1 inhibitor: inhibitors of human mutant IDH1 R132H; Potency, µM (series often up to 76.6 µM), inactives show at the highest dose activity change, negative = inhibition, actives largely listed as inhibitors; O75874; 390,000 compounds, 0.093% hits; IDH1-R132H enzyme, NADPH consumption, diaphorase/resazurin fluorescence; AID 602179; note: % is set by controls: 0 for no effect and ±100 for the full control effect; nearly all actives have a fitted effect of over 65% in size
Target sequence (O75874 whole entry R132H, stated change not applied): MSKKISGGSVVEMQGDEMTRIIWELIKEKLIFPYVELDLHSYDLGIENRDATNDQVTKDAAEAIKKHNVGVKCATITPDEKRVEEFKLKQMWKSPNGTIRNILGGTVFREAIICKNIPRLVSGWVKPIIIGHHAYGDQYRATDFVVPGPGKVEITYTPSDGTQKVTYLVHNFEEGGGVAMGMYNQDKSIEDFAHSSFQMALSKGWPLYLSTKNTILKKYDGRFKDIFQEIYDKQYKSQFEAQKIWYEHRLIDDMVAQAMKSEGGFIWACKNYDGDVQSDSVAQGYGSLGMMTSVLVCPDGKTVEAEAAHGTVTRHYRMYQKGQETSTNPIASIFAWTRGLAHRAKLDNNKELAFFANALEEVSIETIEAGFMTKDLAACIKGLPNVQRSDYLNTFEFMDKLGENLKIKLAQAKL
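IDH1-R132H (0.5 ug/mL) preincubated 30 min with compound, then NADPH (0.016 mM) and alpha-KG (2 mM) added; 80 min at RT, pH 7.5. Remaining NADPH coupled via diaphorase/resazurin to fluorescence (540/590 nm); concentration-response curves normalized to no-enzyme control.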
HttQ103 aggreg: inhibitors of mutant huntingtin aggregate formation in PC12 cells. 220,000 compounds, 1.1% hits. Potency, µM (top dose mostly 46.1 µM), inactives show at the highest dose activity change, negative = inhibition, usual class: inhibitors. AID 1688. PC12 HttQ103-GFP aggregates, Acumen cytometry, 40 h; note: % is set by controls: 0 for no effect and ±100 for the full control effect; nearly all actives have a fitted effect of over 60% in size
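Read-out: GFP aggregate count by laser scanning cytometer (488 nm excitation, 500-530 nm emission, 1–25 µm objects >6 SD above background). Cells: PC12, inducible HTTex1-Q103-GFP, 100 nM tebufenozide; compounds titrated.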
HTT cytoprotect: cytoprotection in Huntington HTT-Q103 PC12 cell model | PC12 HTT-Q103 induced, cytoprotection, ATP luminescence, 40 h | 230,000 compounds, 0.14% hits | Potency, µM (doses to about 56.4 µM), for the others: cytoprotection (ATP increase), most hits filed as activators | AID 1471; note: % of control where 0% means no effect; nearly all actives have a fitted effect of over 45% in size
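Quantitative HTS on tebufenozide-induced (100 nM) PC12 cells expressing HTTQ103 exon 1–GFP; compounds tested as a concentration series; survival measured via cellular ATP.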
A-T KAP1 phos: potential ataxia-telangiectasia treatments restoring KAP-1 phosphorylation | Potency, µM (titrated, usually from 57.5 µM), inactives show at the highest dose activation, actives largely listed as activators | F2112 A-T fibroblasts, KAP-1 phosphorylation AlphaLISA; neocarzinostatin DNA damage 30 min before lysis | 320,000 compounds, 0.19% hits; note: % of control where 0% means no effect; nearly all actives have a fitted effect of over 45% in size
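ATM-like activity read as KAP-1 phosphorylation via AlphaLISA donor/acceptor antibody pairs after lysis and 6 hr at 25C. Cells were ATM-null patient fibroblasts (F2112, hTERT), dosed 60 min, then exposed to the DSB inducer NCS for 30 min.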
Numbers without * were called inactive; ? = inconclusive; / = no result shown; [ ] = another dose, or the depositor's remark. Compounds with a hit are over-represented: about 1.1% of the library has one in this group of screens. Calls come from the whole dose curve; as a rule, active = well fitted curve in the direction sought with a large enough effect; inconclusive = small, poorly fitted or top-dose-only effect, or another doubt; inactive = no such curve, though single readings can be large; an effect the other way counts as inactive or inconclusive. Potency is the fitted concentration of half-maximal effect.

SMILES	NPSR antagonist	mIDH1 inhibitor	HttQ103 aggreg	HTT cytoprotect	A-T KAP1 phos
CCOc1cc(N2CCOCC2)c(OCC)cc1NC(=O)Cn1cnnn1	/	-12.2%	/	/	-11.5%
CCCCCOP(=O)(OCCCCC)C1(NS(=O)(=O)c2ccccc2)C=CC(=O)c2ccccc21 (configuration not stated)	10µM*	2.2%	4.3%	-1.1%	-2.3%
O=C(O)c1sccc1Oc1ccc(NS(=O)(=O)c2cccc(F)c2)cc1	/	-5.1%	/	/	44.7µM*
O=C1CSC(=S)N1/N=C/c1cccnc1	17.5%	-3.0%	0.891µM*	/	13.8%
Nc1ccc2c(c1)C(=O)C(=O)c1ccccc1-2	10µM*	11.0%	0.794µM*	-98.7%[10 µM]	/
O=C1c2ccccc2[C@@H]([C@@H]2c3ccccc3C(=O)c3cc(Br)ccc32)c2ccc(Br)cc21	/	/	/	0.9%[10 µM]	/
CCCN(Cc1cc2cc(C)ccc2[nH]c1=O)C(=O)c1cccc(OC)c1	-11.1%[46.1 µM]	1.8%	10µM*	-26.5%[0.074 µM]	5.9%
O=C(Nc1ncc2c(n1)CC(c1cccc(Cl)c1)CC2=O)c1ccco1 (configuration not stated)	/	1.8%	/	/	12.6µM*
CCOc1ccc(CCNc2ncnc3onc(-c4ccc(Cl)cc4)c23)cc1	/	-6.3%	/	/	/
COC(=O)/C(=C\c1ccc(O)cc1)c1nc2ccccc2[nH]1	0.2%	-5.5%	9.0%	18.4%	3.5%
COc1ccc(C(=O)NNC(=S)NC(=O)c2ccco2)cc1	-25.0%[46.1 µM]	0.2%	20µM*	-45.8%	-3.4%
Cc1ccc(N2CCN(C(=O)C3CCN(c4ncnc5c4nc4n5CCCCC4)CC3)CC2)c(C)c1	/	-10.4%	/	/	/
CC(C)(C)C(=O)Nc1ccc(C(=O)N/N=C/c2ccccc2OC(=O)c2ccccc2)cc1	-19.4%[46.1 µM]	1.5%	11.2µM*	-101.6%	0.4%
CC(=O)Nc1nonc1-c1nc2ccccc2n1CC1CC1	-17.3%[46.1 µM]	-2.3%	7.08µM*	29.7%	2.7%
O=C(Nc1nc(NC(=O)c2ccco2)n(-c2ccccc2)n1)c1ccccc1	?	0.0%	?	3.98µM*	5.0%
CCc1nnc(NS(=O)(=O)c2ccc(NC(=S)NC(=O)/C=C/c3ccc(F)cc3)cc2)s1	10µM*	-14.5%	29.5%	-21.8%[10 µM]	6.2%
C=C1C[C@@]23C[C@]1(O)CC[C@@H]2[C@]12C=C[C@@H](O)[C@@](C)(C(=O)O1)[C@@H]2[C@@H]3C(=O)O	/	/	/	9.9%	/
Cc1nc2ccccc2n1-c1nc(-c2ccco2)cc(C(F)(F)F)n1	-20.2%[46.1 µM]	4.1%	3.16µM*	-87.5%	-1.3%
CC(C)(C)c1cc(C(=O)NCc2ccccc2)ccn1	2.6%[46.1 µM]	3.1%	11.2µM*	-9.1%	1.2%
CC(=O)N(c1ccc2oc(=O)sc2c1)S(=O)(=O)c1cccs1	-2.8%[46.1 µM]	5.0%	?	?	4.6%
Cn1nc(C(F)(F)F)c(C#N)c1N1CCN(c2ccccc2)CC1	-1.7%[46.1 µM]	7.0%	1.41µM*	-10.7%	9.2%
COc1ccc(-c2c3c(=O)n(C)c(=O)n(C)c3cn2-c2cccc(N)c2)cc1	/	-29.5%	/	/	/
N[C@H](C(=O)O)[C@H]1C[C@H]1C(=O)O	/	/	/	-51.4%	/
COc1ccc(-n2cnnc2SCC(=O)N2CCN(c3ccccc3)CC2)cc1	-9.0%[46.1 µM]	14.2%	13.9%	-15.2%	-0.7%
Clc1ccc(-c2nnc(-c3cccc4ccccc34)o2)cc1Cl	0.4%	-7.6%	5.4%[9.22 µM]	2.4%[10 µM]	15.8µM*
SMILES	NPSR antagonist	mIDH1 inhibitor	HttQ103 aggreg	HTT cytoprotect	A-T KAP1 phos
CC(=O)c1sc2nc(C)c3c(c2c1N)CCCC3	-22.3%	17.5%	-41.7%[9.22 µM]	-15.4%[10 µM]	35.5µM*
N#CCCn1c(=O)c(-c2ccc(Cl)cc2)nc2cnc(Oc3cccc(Cl)c3)nc21	/	/	/	-30.5%	/
Cc1ccc(C(=O)NCC(=O)OCC(=O)Nc2ncc(C(F)(F)F)cc2Cl)cc1	15.9%	9.5%	-15.9%	0.3%[10 µM]	-5.7%
Cc1cccc(NC(=O)c2ccc(CNS(=O)(=O)c3ccc4c(c3)C(C)(C)C(=O)N4C)cc2)c1	/	1.2%	/	/	/
CC(NC(=O)OCc1ccccc1)C(=O)Oc1cc2oc(=O)cc(-c3ccccc3)c2cc1Cl (configuration not stated)	-1.9%	2.3%	8.91µM*	-1.7%[10 µM]	0.1%
Nc1c(S(=O)(=O)c2cccs2)c2nc3ccccc3nc2n1CC1CCCO1 (configuration not stated)	-24.9%[46.1 µM]	-4.7%	0.0022µM*	/	8.5%
CCCN(CCC)c1ccc(/C=C/c2ccc3cc(OCC)ccc3n2)cc1	?	0.0%	8.9%[9.22 µM]	18.0%[10 µM]	28.2µM*
CCCN1CCC(N(CCc2ccccc2)Cc2ccccc2)CC1	/	-2.1%	/	/	1.3%
O=S(=O)(Nc1cc(Sc2cccc3cccnc23)c(O)c2ccccc12)c1ccc(F)cc1	-7.2%	19.2%	22.4µM*	/	-6.6%
COc1ccc(/C=N/Nc2cc(N3CCCC3)nc(N3CCCC3)n2)cc1	12.6µM*	-11.1%	?	-63.3%	2.6%
O=c1cc(-c2ccccc2)n2c(SCc3ccc(Br)cc3)nnc2[nH]1	/	-7.7%	/	/	/
CC1(C)Cc2c(c(=S)nc(-c3ccccc3)n2CCO)CO1	2.3%[46.1 µM]	6.9%	-26.3%	20µM*	2.3%
CC1CC(C)C[N+](=C2C=C(N3CCCC3)CC(C)(C)C2)C1 (configuration not stated)	13.7%	3.1%	?	-57.9%[10 µM]	-9.8%
CCN1/C(=C/C=C/c2oc3ccc4ccccc4c3[n+]2CC)Oc2ccc3ccccc3c21	19.9%	6.0%	0.891µM*	-75.0%[10 µM]	2.9%
c1ccc(Nc2nc(NCC3CCCO3)c3ccccc3n2)cc1 (configuration not stated)	-46.7%	-0.7%	?	-23.3%	4.8%
Cc1ccc(NC2=Nc3ccccc3N3C2=Nc2c(c(C)nn2-c2ccccc2)C3c2ccc(O)c(O)c2)cc1 (configuration not stated)	?	?	-15.3%	-53.7%	6.3%
CCn1c(C(=O)N2CCC(C(=O)NCCc3ccc(OC)cc3OC)CC2)cc2sccc21	/	3.2%	/	/	/
COc1cccc(NC(=O)Cn2c(=O)n(CCC(=O)NCc3ccco3)c(=O)c3ccccc32)c1	-11.0%	-3.7%	20.7%	3.16µM*	-4.1%
COc1ccc(N=c2cc(-c3ccc(OC)cc3)oc3ccccc23)cc1	-46.5%	-1.5%	-24.2%	-0.7%[10 µM]	0.2%
O=C(Sc1cccc2cccnc12)c1ccc(F)cc1	?	/	10µM*	19.5%[10 µM]	-19.3%
CC1=C(C(=O)Nc2ccccc2C)C(c2ccccn2)n2nc(SCc3ccccc3F)nc2N1 (configuration not stated)	/	14.2%	/	/	/
OC[C@@H](O)[C@@H](O)[C@@H](O)[C@@H](O)c1nc2ccc(Cl)cc2[nH]1	/	/	/	0.9%[10 µM]	/
COc1ccc(/C=N/Nc2cc(C)nc(-n3nc(C)cc3C)n2)cc1	?	7.0%	14.1µM*	-7.8%[10 µM]	6.2%
COC(=O)/C(=C\c1cc(OC)c(OC)c(OC)c1)c1nc2ccccc2[nH]1	-23.6%	-4.7%	?	69.1%	22.9%
Cc1cccc(NC(=O)CSc2cn(CC(=O)N3CCOCC3)c3ccccc23)c1C	/	4.6%	/	/	/
